Measured values from PubChem BioAssay (NCI).
About 79,000 compounds went through this panel and 15% of them were active in at least one assay; those are over-represented in the sample as a whole. Active and inactive are the calls of the source. Rule as the data show it: active = growth inhibition above about 70%; inactive = the rest.

What was measured:
[1] = NCI Yeast Anticancer Drug Screen. Data for the rad50 strain (AID 155);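 also: 0% = growth of vehicle-only cultures of the same strain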; conditions: S. cerevisiae rad50 strain growth inhibition; at 50.0 µM; stronger effect = higher value
Method in brief: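 Genetically altered yeast (DNA repair pathway); compound treatment; growth inhibition vs vehicle ctrl.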

[2] = NCI Yeast Anticancer Drug Screen. Data for the mec2-1 strain (AID 157); conditions: S. cerevisiae mec2-1 strain, at 50.0 µM, stronger effect = higher value
Method in brief: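 Cells of the genetically defined mec2-1 yeast strain are incubated with test compound. Inhibition of growth is calculated against vehicle-treated controls.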

[3] = NCI Yeast Anticancer Drug Screen. Data for the sgs1 mgt1 strain (AID 161);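 also: 0% = growth of cultures given vehicle only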; conditions: S. cerevisiae sgs1 mgt1 strain, at 50.0 µM, stronger effect = higher value
Method in brief: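 Test agents were incubated with a DNA-repair-mutant yeast strain. Growth was then read and compared against vehicle-treated controls.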

[4] = NCI Yeast Anticancer Drug Screen. Data for the cln2 rad14 strain (AID 165);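 also: 0% = growth equal to vehicle treated cultures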; conditions: S. cerevisiae cln2 rad14 strain, at 50.0 µM, stronger effect = higher value
Method in brief: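 The screen exposed genetically defined yeast (cln2 rad14) to test compounds and scored growth inhibition relative to vehicle-treated controls.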

[5] = NCI Yeast Anticancer Drug Screen. Data for the bub3 strain (AID 167); conditions: S. cerevisiae bub3 mutant strain, at 50.0 µM, stronger effect = higher value
Method in brief: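 Yeast carrying a defined mutation is treated with each compound, and growth is compared with that of vehicle-exposed cells to give inhibition.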

[6] = NCI Yeast Anticancer Drug Screen. Data for the mlh1 rad18 strain (AID 175); conditions: S. cerevisiae mlh1 rad18 strain growth inhibition; at 50.0 µM; stronger effect = higher value
Method in brief: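 Compound-treated yeast growth, normalised to vehicle controls. Strain bears defined DNA repair mutations.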

Measured: growth inhibition

COc1cc2c(cc1OC)[C@@H]1C(=O)c3ccc4c(c3O[C@@H]1CO2)C[C@H](C(C)C)O4
inactive: [1] -11.2% | [2] -40.2% | [3] -1.45% | [4] -9.25% | [5] -33.6% | [6] 7.2%

CN(N)c1ccc([N+](=O)[O-])cc1[N+](=O)[O-]
inactive: [1] -5.75% | [2] -39.1% | [3] -29.8% | [4] -6.2% | [5] -3.2% | [6] -39.1%

[Cu+2].[NH-]c1ccccc1C(=O)O.[NH-]c1ccccc1C(=O)O
inactive: [1] -34.8% | [2] -21.8% | [3] -13.9% | [4] -87.7% | [5] -27.1% | [6] -52.4%

O=P(Oc1ccccc1)(Oc1ccccc1)C(O)c1ccccc1 (configuration not stated)
inactive: [1] 11.2% | [2] 3.55% | [3] 16.8% | [4] 0.65% | [5] -8.4% | [6] -2%

c1ccc2c(c1)sc1ccccc12
inactive: [1] 15.5% | [2] -13.7% | [3] 16.9% | [4] -29.4% | [5] -8.6% | [6] 15.2%

BrCC[N+]12CC[N+](CCBr)(CC1)C2 (tested in a mixture with another compound)
inactive: [1] 63.1% | [2] 49.5% | [4] 61.5% | [6] 42.4%
active: [3] 81.6% | [5] 78.1%

O=P(Oc1ccccc1)(N1CCCC1)N1CCCC1
inactive: [1] 27.9% | [2] 18.4% | [3] 11.9% | [4] 18.1% | [5] 36.5% | [6] 8.15%

CCCCCCCCCCCCCCCC[As](CCCCCCCCCCCCCCCC)SCC1OC(OC(C)=O)C(OC(C)=O)C(OC(C)=O)C1OC(C)=O (configuration not stated)
inactive: [1] -3.8% | [2] 3.45% | [3] 6% | [4] 1% | [5] -20.1% | [6] -20.6%

S=P(Oc1cc(Cl)c(Cl)cc1Cl)(N1CCOCC1)N1CCOCC1
inactive: [1] 37.1% | [2] 8.85% | [3] 42% | [4] 35% | [5] 12.3% | [6] 19.9%

COc1ccc2nc3c4ccccc4scc-3c2c1
active: [1] 99.4% | [2] 99.5% | [3] 99.5% | [4] 99.2% | [5] 99.2% | [6] 99.3%

O=NN1CCCCCC1C(=O)O (configuration not stated)
inactive: [1] -22.1% | [2] 1% | [3] -20.9% | [4] -24.7% | [5] 2.7% | [6] -0.25%

[Se]=P(c1ccccc1)(N1CC1)N1CC1
inactive: [1] 33.2% | [2] 10.2% | [3] 11.8% | [4] 3.55% | [5] -1.3% | [6] 6.85%

COc1cc2c3c(c1OC)Oc1ccc(cc1)CC1c4c(cc(OC)c(OC)c4Oc4ccc(cc4)CC3N(C)CC2)CCN1C (configuration not stated)
inactive: [1] 2.75% | [2] 11.9% | [3] -11.3% | [4] -8% | [5] -13.6% | [6] -3.65%

CC(Cl)CN1CCCCC1 (configuration not stated) (tested in a mixture with another compound)
inactive: [1] 15.2% | [2] 1.25% | [3] 23.8% | [4] 7.75% | [5] 3.2% | [6] 17.9%

COC(=O)CCCCCCCCCCN(CCCl)CCCl
inactive: [1] 39.6% | [2] 29.1% | [3] 31.9% | [4] 26.2% | [5] 21% | [6] 67%

CN1CN(c2ccccc2)C2(CCN(CCc3cc4ccccc4o3)CC2)C1=O
inactive: [1] -30.9% | [2] -10.1% | [3] -12.8% | [4] -28.9% | [5] 3.4% | [6] -22.2%

O=C(Nc1cccc(S(=O)(=O)F)c1)c1cccc([N+](=O)[O-])c1
active: [1] 96.5% | [2] 94.8% | [3] 98.5% | [4] 91.7% | [5] 95.6% | [6] 96.8%

[N-]=[N+]=C1C(=O)C2CC3CC1CC2C3 (configuration not stated)
inactive: [1] -3.55% | [2] 12.7% | [3] -9.35% | [4] 8.55% | [5] 1.9% | [6] 1.5%

O=S1(=O)OCCO1
inactive: [1] -3.5% | [2] -9% | [3] -3.8% | [4] -27.4% | [5] -5.55% | [6] 7.9%

Cc1c(Cl)cc([N+](=O)[O-])c(O)c1[N+](=O)[O-]
inactive: [1] 6.1% | [2] -1.45% | [3] 5% | [4] 30.7% | [5] 26.1% | [6] 7.85%

O=C(c1ccc(Cl)cc1)N1CCOCC1
inactive: [1] -4.45% | [2] -15.2% | [3] -7.6% | [4] -29.4% | [5] -53% | [6] -7.95%

O=C(CCc1ccccc1)Nc1ccc(Cl)cc1C(=O)c1ccccc1
inactive: [1] -0.85% | [2] 20.2% | [3] 24.4% | [4] -26.2% | [5] 54.1% | [6] 28.6%

CCCCCCCCCCCC(=O)[O][Pb]([CH2]CCC)([CH2]CCC)[O]C(=O)CCCCCCCCCCC
inactive: [1] 23.5% | [2] 4.05% | [3] 13.2% | [4] -3.15% | [5] 6.45% | [6] 23%

COc1ccc(CCN)cc1OC
inactive: [1] 37.5% | [2] 9.9% | [3] 23% | [4] -82% | [5] -5.05% | [6] -24.2%

Nc1noc(N)n1
inactive: [1] -43% | [2] -22.1% | [3] -26.8% | [4] -23.1% | [5] -18.1% | [6] -28.4%

CNC1=C(C)C(=O)C2=C(C1=O)C(COC(N)=O)C1(OC)C3NC3CN21 (configuration not stated)
inactive: [1] 58.8% | [2] 53% | [3] 52% | [4] 60.6% | [5] 31.4%
active: [6] 83.8%

COc1ccc2[se]c(C)nc2c1
inactive: [1] -26.2% | [2] -35.1% | [3] 5.3% | [4] -2.6% | [5] -17.3% | [6] -18.6%

Cn1c(O)c(N=NC(N)=S)c(=O)n(C)c1=O
inactive: [1] 30.6% | [2] 20.4% | [3] 8.95% | [4] -20.4% | [5] -20.3% | [6] 14.6%

CC1CN1P(=O)(N1CCCC1)N1CC1C (configuration not stated)
inactive: [1] 5.25% | [2] 15.1% | [3] -20.3% | [4] 6.5% | [5] -1.5% | [6] 13.4%

Cc1ccc(N2CCNCC2C)cc1 (configuration not stated)
inactive: [1] 6.15% | [2] -13.2% | [3] -4.6% | [4] 8.95% | [5] -9.25% | [6] 11.2%

COC12C(COC(N)=O)C3=C(C(=O)C(C)=C(N4CC4)C3=O)N1CC1NC12 (configuration not stated)
active: [1] 87.7% | [2] 90.3% | [3] 90.9% | [4] 86.3% | [5] 88.8% | [6] 87.2%

O=c1[nH]c2ccccc2c(=O)n1-c1ccco1
inactive: [1] 4.2% | [2] -13.5% | [3] -9% | [4] -15.4% | [5] -25.1% | [6] -1.65%

CC(/C=C/C1OC(=O)C=CC1C)=C\C(C)C/C=C/C(C)=C/C(CO)C(=O)C(C)C(O)C(C)C/C(C)=C/C(=O)O (configuration not stated)
active: [1] 73.1% | [3] 81.9% | [5] 77.6% | [6] 87.4%
inactive: [2] 62.2% | [4] 62.6%

CCCCCCC(Cn1ccnc1)c1ccc(Br)cc1 (configuration not stated)
active: [1] 98.2% | [2] 98.8% | [3] 95.8% | [4] 98.3% | [5] 99.5% | [6] 91.7%

Cc1cc(CCl)c(O)c(CCl)c1
inactive: [1] -22.1% | [2] 0.5% | [3] -4.7% | [4] -49.7% | [5] -18.9% | [6] 22.5%

[CH3][Sb]1([Br])[CH2]CC[CH2]1
inactive: [1] 6.8% | [2] 15.2% | [3] 5.85% | [4] -1.6% | [5] -11.8% | [6] 3.05%

CCOC(=O)N(NC(=O)c1ccc(N(CCCl)CCCl)cc1)C(C)=O
inactive: [1] 6.2% | [2] 8.95% | [3] 3.15% | [4] -15.5% | [5] 5.65% | [6] 30.9%

CCCCCCCC(=O)O.[Sn]
inactive: [1] -2.25% | [2] -7.35% | [3] -9.6% | [4] -45.9% | [5] 12.1% | [6] -19%

CC[C@H]1CN2CCc3cc(OC)c(OC)cc3[C@@H]2C[C@@H]1C[C@H]1NCCc2c1[nH]c1ccc(O)cc21
inactive: [1] -16.8% | [2] 17.3% | [3] -19.9% | [4] -8.65% | [5] -26.9% | [6] 7.7%

C1CC[N-]CC1.C1CC[N-]CC1.[Cl][Pt+2]([Cl])([Cl])[Cl]
inactive: [1] 4.65% | [2] -10.3% | [3] 7.8% | [4] -48.9% | [5] -0.8% | [6] -18.8%

O=C1NC(=O)C(O)(C2=C(O)CCC2=O)C(=O)N1
inactive: [1] 12.8% | [2] -0.3% | [3] 4.9% | [4] -25.6% | [5] 13.9% | [6] 10.4%

CC(Br)C(N)=O (configuration not stated)
inactive: [1] -14.4% | [2] -17.8% | [3] -14.1% | [4] -20.4% | [5] -4.9% | [6] -13.8%
